Assay results from PubChem BioAssay (NCI).
The panel holds about 83,000 compounds, 20% with a hit somewhere; the sample as a whole holds those more often.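 96-well plates, one dose, 48 hours. Percent growth reported; active if below 10.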 Unmarked numbers belong to inactive results. Activity calls are given as the source filed them.

How the values were obtained:
Experiment in all cases: NCI-60 one-dose screen, 48 h (100 = growth as untreated, 0 = no growth, -100 = all killed)
[1] = system: BT-549 breast; conditions: 10 µM unless noted
[2] = system: MDA-MB-435 melanoma; conditions: 10 µM unless noted
[3] = system: SW-620 colon; conditions: 10 µM unless noted
[4] = system: MCF7 breast; conditions: 10 µM
[5] = system: HCT-116 colon; conditions: 10 µM unless noted
[6] = system: HCC-2998 colon; conditions: 10 µM unless noted
[7] = system: KM12 colon; conditions: 10 µM unless noted

Structure (SMILES) | growth [1] | growth [2] | growth [3] | growth [4] | growth [5] | growth [6] | growth [7]
COc1cc(-c2c3c(c(Br)n2Cc2ccccc2)-c2nc(N)sc2CC3)cc(OC)c1OC | 94.1% | 35.8% | 74.9% | 61.4% | 69.2% | 96.3% | 88.6%
Cc1ccc(S(=O)c2ccc([N+](=O)[O-])c3nonc23)cc1 (stereo not given) | 95.4% | 106% | 29% | 92.9% | 68.9% | 116% | 109%
O=C(c1nc2ccccc2[nH]1)C1[C@@H](c2cccc(O)c2)C2CC3CCCCC3N2[C@@]12C(=O)Nc1cc(Cl)ccc12 (stereo not given in full) | 62.5% | 29.3% | 39.3% | 18.9% | 31.5% | 33.8% | 34.9%
O=Cc1cc2ccccc2nc1Nc1nccs1 | 88.9% | 81.4% | 27.5% | 13.2% | 54.3% | 87.6% | 56.2%
NNC(=O)CNC(=O)Nc1n[nH]c(=S)s1 | 116% | 110% | 102% | 93.8% | 94.1% | 106% | 100%
C=CCN1C(=O)/C(=c2\sc3n(c2=O)NC2C(N=3)N(CC)C(=O)N2CC)c2ccccc21 (stereo not given) | 48.6% | -7.64% (active) | 34.3% | 34.3% | 14.8% | 38% | 24.5%
COC(=O)[C@H](NC(=O)C1(C)CCC[C@]2(C)[C@H]3C[C@H]4C(C(C)C)=C[C@]3(CC[C@@H]12)[C@@H]1C(=O)CCC(=O)[C@@H]14)C(C)C (stereo not given in full) | 106% | 104% | 106% | 98.2% | 106% | 104% | 105%
C#CCn1cc(C=C2C(=O)N(C)C(=O)N(C)C2=O)c2cc(Cl)ccc21 | 116% | 103% | 99.5% | 100% | 109% | 112% | 104%
COc1ccc(C2NCCc3c2[nH]c2ccccc32)cc1CN1CCN(c2ccc(F)cc2)CC1 (stereo not given) | 69.7% | 38.2% | 29.6% | 33.9% | 41.6% | 17.9% | 40.4%
O=C(CN1C=NC2C(N3CCOCC3)=NC=NC21)c1ccc(Br)cc1 (stereo not given) | 103% | 101% | 100% | 99.1% | 103% | 111% | 107%
O=Cc1c(OCc2cnnn2CC(=O)Nc2ccc(Br)cc2)ccc2ccccc12 | 80.8% | 102% | 91.3% | 84.1% | 101% | 94.3% | 88.7%
CC(=O)c1ccc(Nc2nc(NCCO)nc(Nc3ccc(Cl)cc3)n2)cc1 | 97.3% | 59.4% | 94.5% | 69.1% | 98.4% | 105% | 90.8%
COc1ccc(-c2nsc3c2NC(=O)CC3c2ccc3c(c2)OCCO3)cc1 (stereo not given) | 27.8% | -46.6% (active) | 35.7% | 24.7% | 12.7% | 33.5% | 20.6%
N#C/C(=C\c1c(-c2ccccc2)[nH]c2ccccc12)C(=O)c1ccccc1 | 61.5% | 10.8% | 19.9% | 19.4% | 30.4% | 60.1% | 28.2%
COc1ccc(CN2CCCC(C(=O)c3ccc(C(F)(F)F)cc3)C2)c(O)c1 (stereo not given) | 25.7% | -48.9% (active) | 13.4% | 10.9% | 15.9% | 31.8% | 18.5%
O=C1NC(=S)NC(=O)C1=Cc1cn(Cc2cn(Cc3cccc4ccccc34)nn2)c2ccccc12 | 101% | 94.8% | 93.4% | 95.4% | 106% | 100% | 97.2%
Cc1cccc2c(=O)c3c(sc12)c(NCCCNCCO)nc1ccccc13 | 73% | 29.5% | -51.6% (active) | -61% (active) | -30.3% (active) | 12.7% | 33.6%
Cc1cc(Nc2ccc(OCc3ccccc3)cc2)nc2cc(O)ccc12 | 69.7% | 65.6% | 11% | 39.3% | 30.6% | -34% (active) | 45.6%

Structure (SMILES) | growth [1] | growth [2] | growth [3] | growth [4] | growth [5] | growth [6] | growth [7]
CNCCNc1nc2ccccc2c2c(=O)c3cccc(OC)c3sc12 | 73.1% | -72.7% (active) | -80.1% (active) | -67.5% (active) | -68.2% (active) | -52.3% (active) | -47.9% (active)
CC(=O)c1ccc(NC(=O)Nc2ccc(S(=O)(=O)Nc3ccc(Cl)nn3)cc2)cc1 | 107% | 107% | 104% | 99.1% | 105% | 107% | 103%
COc1ccc(Cn2cc(Cn3c(=O)c(-c4nc5ccccc5[nH]4)cc4ccccc43)nn2)c(OC)c1OC | -12.2% (active) | -79.6% (active) | 16.9% | 17.1% | 5.1% (active) | -11.7% (active) | 4.44% (active)
Nc1ccccc1-c1ccc(-c2ccc(Cl)cc2)c2c1[nH]c1ccccc12 | 85.4% | 91.2% | 78.2% | 68.7% | 52.8% | 86.1% | 66.6%
O=C(O)CCCN1C(=O)C2C3CCC(C3)C2C1=O (stereo not given) | 107% | 99.7% | 112% | 109% | 108% | 106% | 103%
COc1ccc(-c2cn[nH]c2-c2ccc(OC)c(O)c2)cc1 | 74.1% | 3.35% (active) | 38% | 35.4% | 61.4% | 85.8% | 44.8%
O=c1cc(NC2CCN(CCCc3ccccc3)CC2)c2cc(Cl)ccc2o1 | 17.8% | -8.02% (active) | 6.98% (active) | 3.46% (active) | 8.12% (active) | -6.89% (active) | 0.149% (active)
Cc1cc(OC(=O)c2ccc([N+](=O)[O-])cc2)nc2[nH]c(=O)sc12 | 111% | 108% | 104% | 90.2% | 105% | 104% | 102%
COc1ccc(C2=Nn3c(NN)nnc3SC2)cc1 | 108% | 103% | 112% | 91.4% | 112% | 111% | 101%
COc1ccc(-c2nsc3c2NC(=O)CC3c2ccsc2)cc1 (stereo not given) | 12.1% | -44% (active) | 28.3% | 16.7% | 10.8% | 31.1% | 8.01% (active)
CCOC(=O)c1cnc2c(C)cccc2c1Nc1ccc(C(C)=O)cc1 | 61.5% | -63.8% (active) | -62.2% (active) | -39.7% (active) | 1.75% (active) | -91% (active) | -34.7% (active)
Cc1ccc(NCCNCC(O)CO)c2c(=O)c3ccccc3sc12 (stereo not given) | 63.2% | -26% (active) | -78.7% (active) | -53.6% (active) | -66.1% (active) | – | 15.4%
COc1cc(/C=C2\CN(C)C/C(=C\c3cc(CN4CCCC4)c(O)c(OC)c3)C2=O)cc(CN2CCCC2)c1O | 94.1% | 67.6% | 54.5% | 26.3% | 40.4% | – | 48.3%
CC1(O)COCCCCOc2c(CN)cccc2NC(=O)c2nc(cnc2N)-c2ccc(cc2)S(=O)(=O)C(C)(C)C1 (stereo not given) | 85.4% | -93.4% (active) | -64.2% (active) | -79.4% (active) | -56.5% (active) | – | -72.7% (active)
COC(=O)c1c2c(c(C)[n+]([O-])c1C)C(=O)C(NCc1ccc(F)c(F)c1)=CC2=O | 66.4% | -88.4% (active) | 3.6% (active) | -43.3% (active) | 1.74% (active) | – | 10.4%
O=S(=O)(c1ccc(NC(=S)NC23CC4CC(CC(C4)C2)C3)cc1)N1CCCCC1 | 93.8% | 96% | 55.8% | 94.2% | 50.5% | 114% | 24.7%
COc1ccc2occ(C3=C(c4c[nH]c5ccccc45)C(=O)NC3=O)c2c1 | 35.7% | 1.76% (active) | 22.6% | 21.6% | 26.5% | – | 20.8%
